Test results taken from ChEMBL document CHEMBL3988442, “University of Dundee, Small-Polar-MMV Screening Library” (2021).

Target: Shiga toxin 2 (Escherichia coli O157:H7) (UniProt P09385+P09386)
Assay: E. coli 0.157:H7 Shiga Toxin SOP - stx2 screening assay
Assay type: functional
Design: scale not given: direction of the effect not stated beside the values
Conditions: 30 µM

| Structure (SMILES) | Percent Effect [%] |
| --- | --- |
| CCn1ccnc1CN1CCN(Cc2ccc(C#N)cc2)CC1 | -29.2 |
| Cn1ccnc1CNC(=O)N(CCCO)C1CCCc2ccccc21 (stereo not given) | 1.57 |
| CC(C)Oc1cccc(C(=O)C2CCCN(C(=O)c3ncn[nH]3)C2)c1 (stereo not given) | -0.343 |
| COCCC(=O)N1CCC2(COCc3cnc(N4CCOCC4)nc32)C1 (stereo not given) | 9.32 |
| Cc1cc(CNC(=O)N2CCN(c3nc(C)c(C)s3)CC2)no1 | 24 |
| CCc1nc(CN2CCCN(C(=O)c3cn[nH]c3CC)CC2)cs1 | -78.4 |
| Cc1cc(C2CCCN(CCc3ccccn3)C2)n[nH]1 (stereo not given) | -1.21 |
| O=C(NCCO)Nc1cccc(Cl)c1SC(F)F | -19.7 |
| O=C(Nc1cccnc1)[C@H]1CO[C@H]2CCN(c3ncc(F)cn3)C[C@H]2C1 | -22.2 |
| Cc1ncsc1C(=O)N(Cc1cccnc1)C1CC1 | 5.93 |
| Cc1noc(CN2CCC(c3ccnn3CCO)CC2)n1 | 4.21 |
| Cn1ncc2c(=O)[nH]c(CN(Cc3ccco3)C3CCCC3)nc21 | -31.6 |
| CCc1ccc(OCC(O)CN2CCC(O)CC2)cc1 (stereo not given) | 16.1 |
| CC(C)C(=O)NCCNc1nccc(-c2cc(C(=O)O)ccn2)n1 | -4.31 |
| Cc1ccc2c(c1)C1(CC2)CCN(c2nncs2)CC1 | 6.27 |
| CNc1oc(-c2ccc(OC)c(S(=O)(=O)N3CCCCC3)c2)nc1C#N | -28.4 |
| Cc1cccc(C(=O)N2CCN(S(C)(=O)=O)[C@@H](C)C2)c1C | -11.5 |
| O=C(Cc1ccc2c(c1)OCO2)N1CCCN(c2ccccc2)CC1 | 3.72 |
| Cn1cc(-c2cnc(N3CCOCC3)nc2)cc1C(=O)NCCO | -9.13 |
| Cc1nc(-c2nnc[nH]2)sc1C(=O)N(Cc1cccnc1)C1CC1 | 7.27 |
